Inconclusive results are not listed. Where a call stands in place of a potency, no number is given. Calls of active or inactive are those of the source. The call rests on the fitted dose curve; in most records, active means well fitted cell-killing curve with a large enough effect in the repeat runs; inconclusive means weak or mixed curves, or effect the other way; inactive means flat fitted curve, though single readings scatter.
Potency means the concentration at half of the fitted maximal effect.

This assay can be described thus: qHTS assay to identify small molecule antagonists of the androgen receptor (AR) signaling pathway using the MDA cell line in the presence of 0.5 nM R1881 - cell viability counter screen (AID 1259242). Further: nearly all actives have a fitted effect of over 45% in size. The following applies: MDA-kb2 viability, CellTiter-Fluor protease fluorescence, 16 h; series mostly up to 92.4 µM. From the text: U.S. Tox21 Program National Center for Advancing Translational Sciences [NCATS] NIH Chemical Genomics Center [NCGC] U.S. Environmental Protection Agency [EPA] National Institutes of Environmental Health Sciences [NIEHS] National Toxicology Program [NTP] U.S. Food and Drug Administration [FDA] Tox21 Assay Overview: Androgen receptor (AR) is an important member of the nuclear receptor family. Its signaling plays a critical role in AR-dependent prostate cancer and other androgen related diseases. Considerable attention has been given in the past decades to develop methods to study and screen for the environmental chemicals that have the potential to interfere with metabolic homeostasis, reproduction, developmental and behavioral functions. Therefore AR binding assay for screening androgen antagonists can be used to identify potential endocrine disruptors. MDA-kb2 cells (from ATCC, deposited by Wilson et al.) were used to screen for AR inhibitors against Tox21 compound libraries. These cells are human breast carcinoma cells that were stably transfected with a luciferase reporter gene under control of the MMTV promoter that contains response elements for both androgen receptor (AR) and glucocorticoid receptor (GR). The current screening for identification of AR inhibitors against Tox21 libraries used lower concentration of (0.5 nM) R1881 as a stimulator. The cytotoxicity of the Tox21 compound libraries against MDA-kb2 cell line was tested by measuring live-cell protease activity using CellTiter-Fluor assay in the same wells.
Tox21 Assay Protocol Summary: MDA-kb2 cells (cells cultured without CO2) were dispensed at 3,000 cells/well in 4 uL of culture medium into white wall/solid-bottom 1536-well plates (Corning Life Sciences, Corning, NY) using a Multidrop Combi (ThermoFisher Scientific, Waltham, MA) dispenser. After the assay plates were incubated at a 37C and 0% CO2 for 5 hr, 23 nL of compounds dissolved in DMSO, positive controls or DMSO only was transferred to the assay plate by a Pintool station (Kalypsys, San Diego, CA). The transfer of compounds was followed by the addition of 1 uL of 0.5 nM (final concentration) agonist (R1881)/culture medium using a Flying Reagent Dispenser (FRD, Aurora Discovery, San Diego, CA). The plates were incubated at 37C and 0% CO2 for 16 hr. For cytotoxicity assay, 1 uL of CellTiter-Fluor reagent (Promega Corporation, Madison, WI) was added to each well using the FRD and after 30 min incubation at 37C and 0% CO2, The fluorescence intensity was measured using ViewLux plate reader (PerkinElmer, Shelton, CT).
In general terms: qHTS replaces the single test concentration by a dilution series.
As for `N#Cc1ccc(O)cc1`, the Potency result was “inactive”.

On to `CN(C)CCc1c[nH]c2ccc(O)cc12`, for which the Potency result was “inactive”.

On to `CC(C)CC(C)(c1ccc(O)cc1)c1ccc(O)cc1`, for which the Potency result is “inactive”.

Take `N#CNC#N`: the Potency entry is “inactive”.

As for `Clc1ccc(-c2ccccc2)cc1`, the Potency entry is “inactive”.

`COc1cc(C=O)cc2c1[C@H](COC(N)=O)[C@]1(OC(C)=O)ON2C[C@H]2[C@@H]1N2C(C)=O`: the Potency entry is “inactive”.

With `CCOC(=O)OC1=C(c2cc(C)ccc2C)C(=O)NC12CCC(OC)CC2` (stereo not given), the Potency entry was “inactive”.

For the compound `CCCCCCCCCCCCCCCC[N+](C)(C)C`, the Potency was 38.6 µM (active).

Regarding `c1ccc(Nc2ccc3ccccc3c2)cc1`, the Potency result was “inactive”.

As to `COP(=O)(OC)SCn1c(=O)oc2cc(Cl)cnc21`, the Potency result was “inactive”.

On to `BrCBr`, for which the Potency entry is “inactive”.

For the compound `CN(C)[C@@H]1C(=O)C(C(N)=O)=C(O)[C@@]2(O)C(=O)C3=C(O)c4c(O)ccc(Cl)c4[C@@](C)(O)[C@H]3C[C@@H]12`, the Potency entry is “inactive”.

Regarding `CC(=O)[O-].[Tl+]`, the Potency entry was “inactive”.

For the compound `Cc1cc(C)c(C2=C(OC(=O)CC(C)(C)C)C3(CCCC3)OC2=O)c(C)c1`, the Potency result is “inactive”.

For `c1ccc(OCC2CO2)cc1` (stereo not given), the Potency entry was “inactive”.

Turning to `CCOC(=O)C1(c2ccccc2)CCN(CCC(C#N)(c2ccccc2)c2ccccc2)CC1`, the Potency result is “inactive”.

As for `C=CC(=O)N(C)C`, the Potency entry is “inactive”.

With `CCOP(=O)(NC(C)C)Oc1ccc(SC)c(C)c1` (stereo not given), the Potency result was “inactive”.

For the compound `O=c1oc2ccccc2c(O)c1Cc1c(O)c2ccccc2oc1=O`, the Potency entry was “inactive”.

In the case of `CCc1ccccc1C`, the Potency result is “inactive”.

Turning to `CC(=O)OC1(c2ccccc2)CCN(CCc2ccccc2)CC1`, the Potency entry was “inactive”.

`Cc1ccc(OP(=O)(Oc2ccccc2)Oc2ccccc2)cc1`: the Potency entry is “inactive”.

On to `COP(=S)(OC)Oc1cc(Cl)c(Br)cc1Cl`, for which the Potency entry is “inactive”.

Consider `[Cd+2].[Cl-].[Cl-]`, for which the Potency result was “inactive”.

Take `c1ccc2cc3c(cc2c1)-c1cccc2cccc-3c12`: the Potency entry is “inactive”.

As for `CCCCCCCCCCCCCCCCCCn1cc[n+](C)c1`, the Potency was 34.2 µM (active).

Turning to `Clc1ccc(C(Cl)(Cl)Cl)c(Cl)c1`, the Potency entry is “inactive”.

On to `Oc1ccc(C(c2ccc(O)cc2)(C(F)(F)F)C(F)(F)F)cc1`, for which the Potency result was “inactive”.

Take `CC(C)(C)c1ccc(CSc2cnn(C(C)(C)C)c(=O)c2Cl)cc1`: the Potency is 0.0686 µM (active).

Take `COCC(=O)N(c1c(C)cccc1C)[C@H](C)C(=O)OC`: the Potency entry was “inactive”.

For the compound `COC(=O)N(C(=O)N1CO[C@@]2(C(=O)OC)Cc3cc(Cl)ccc3C2=N1)c1ccc(OC(F)(F)F)cc1`, the Potency entry is “inactive”.

Consider `C[CH2][Hg][N]1C(=O)C2C(C1=O)C1(Cl)C(Cl)=C(Cl)C2(Cl)C1(Cl)Cl` (stereo not given), for which the Potency was 13 µM (active).

With `Clc1ccc(COC(Cn2ccnc2)c2ccc(Cl)cc2Cl)cc1` (stereo not given), the Potency entry was “inactive”.

Turning to `[CH3][Hg][Cl]`, the Potency is 21.6 µM (active).

With `CCCN(CCC)CCc1c[nH]c2ccccc12`, the Potency result was “inactive”.

As to `CC[C@H](C)[C@H]1O[C@]2(C=C[C@@H]1C)C[C@@H]1C[C@@H](C/C=C(\C)[C@@H](O[C@H]3C[C@H](OC)[C@@H](O[C@H]4C[C@H](OC)[C@@H](O)[C@H](C)O4)[C@H](C)O3)[C@@H](C)/C=C/C=C3\CO[C@@H]4[C@H](O)C(C)=C[C@@H](C(=O)O1)[C@]34O)O2`, the Potency was 36.1 µM (active).

For the compound `ClC1=C(Cl)C2(Cl)C3C(Cl)C(Cl)CC3C1(Cl)C2(Cl)Cl` (stereo not given), the Potency result was “inactive”.

Take `O=[N+]([O-])c1c2ccccc2cc2ccccc12`: the Potency entry is “inactive”.

As for `Cc1cc(C)cc(OP(=O)(Oc2cc(C)cc(C)c2)Oc2cc(C)cc(C)c2)c1`, the Potency entry was “inactive”.

Consider `N#Cc1ccccc1N`, for which the Potency result is “inactive”.

Source of the values: PubChem BioAssay (Tox21).
